Results published in PubChem BioAssay (EPA / NIEHS).
Records with an inconclusive call do not appear. Active and inactive are the calls of the source. How the source made its calls: active means hit-call score of the fitted dose curve at least 0.9, where 1 is the maximum; inconclusive means response in the unintended direction; inactive means score below 0.9.

The compounds below were run against Nuclear receptor subfamily 1 group I member 2 (Homo sapiens) (UniProt O75469) (assay: NVS_NR_hPXR: NovaScreen (NVS) Nuclear Receptor Binding Assay for human Pregnane X Receptor (PXR) (AID 2283365);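 further: a drop in FRET signal versus DMSO baseline means the compound binds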).
Chain of Nuclear receptor subfamily 1 group I member 2 (Homo sapiens) (O75469 whole entry, looked up): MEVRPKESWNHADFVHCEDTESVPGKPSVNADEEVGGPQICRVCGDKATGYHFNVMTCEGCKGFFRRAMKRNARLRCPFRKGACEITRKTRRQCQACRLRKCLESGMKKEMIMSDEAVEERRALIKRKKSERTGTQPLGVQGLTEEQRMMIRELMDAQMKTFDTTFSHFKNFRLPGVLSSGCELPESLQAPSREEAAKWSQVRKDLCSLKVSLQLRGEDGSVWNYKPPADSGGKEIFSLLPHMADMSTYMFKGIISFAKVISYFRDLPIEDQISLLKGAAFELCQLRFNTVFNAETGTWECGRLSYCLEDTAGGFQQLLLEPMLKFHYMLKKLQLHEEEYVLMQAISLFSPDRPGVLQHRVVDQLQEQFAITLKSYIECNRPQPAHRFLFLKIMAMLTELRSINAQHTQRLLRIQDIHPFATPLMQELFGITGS
Summary of the method: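 Binding was measured by time-resolved fluorescence resonance energy transfer after a 2 h exposure of extracted human PXR protein without cells. Compounds were first tested at 25 uM in duplicate, with concentration series for actives; DMSO defined baseline.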

Structure (SMILES) | AC50 | outcome
CCOc1ccc(N=Nc2ccc(C=Cc3ccc(N=Nc4ccc(OCC)cc4)cc3S(=O)(=O)O)c(S(=O)(=O)O)c2)cc1 | 0.695 µM (active) | –
Cc1ccc(S(=O)(=O)Oc2ccc(N=Nc3ccc(-c4ccc(N=Nc5c(O)ccc6cc(S(=O)(=O)O)cc(S(=O)(=O)O)c56)c(C)c4)cc3C)cc2)cc1 | 0.701 µM (active) | –
CCCCC(CC)COC(C)=O (stereo not given) | – | inactive
COc1ccc(N=Nc2cc(C)c(N=Nc3ccc(S(=O)(=O)O)cc3)cc2OC)cc1 | 8.57 µM (active) | –
CCCCC(CC)COC(=O)c1ccc(O)cc1 (stereo not given) | – | inactive
